Bioassay records: PubChem BioAssay, several laboratories
TROY signal inh – inhibitors of TROY-dependent NF-kB signaling. Q293 LMP1-TROYcd NF-kB luciferase reporter, 4 h. AID 1347056. hit rate 0.98% among 360,000. inhibition, % at 10 µM;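 active = compounds whose plate-normalised and pattern-corrected inhibition of the luciferase reporter signal at the single screening dose is 50% or more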
HSP90 refold inh – HSP90 refolding inhibition in rabbit reticulocyte lysate | luciferase refolding luminescence, 3 h | inhibition, % at 5.6 µM | hit rate 0.91% among 290,000;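 active = inhibition above the screen-wide mean plus 3 SD, computed separately per campaign, cut at about 16% in these data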;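 also: inhibitors lower the luminescence because luciferase stays unfolded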
LGR2 inh – Drosophila LGR2 receptor signaling inhibition; HEK293 LGR2, CRE-luciferase, bursicon-stimulated, 4 h; inhibition, % at 9.99 µM; hit rate 0.35% among 380,000; AID 720647;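 active = drop in luminescence signal, shown as inhibition above about 50% in the replicate tests, limit read from the data, passing the limit was not always enough; inconclusive = probably only some replicates passing the limit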;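 also: agonist challenge used bursicon conditioned medium at about half maximal strength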
TWEAK Fn14 block – TWEAK-Fn14 signaling inhibition | TWEAK-stimulated Fn14 reporter cells, luciferase luminescence, 8 h | inhibition, % at 10 µM | hit rate 2% among 360,000 | AID 1159606; in the data active = inhibition above about 50%
Of the large screens only hits and unclear results are named; the others gave an inactive call. A selection: hits, their analogues and other compounds. The true share with any hit is near 2.2%.

C[C@H]1CN([C@@H](C)CO)C(=O)Cc2cc(NC(=O)NC3CCCCC3)ccc2O[C@@H]1CN(C)S(C)(=O)=O	none (no result: TROY signal inh, HSP90 refold inh, TWEAK Fn14 block)
COc1ccc(/C=C/C(=O)N(C)C2CCCCC2)cc1Br	none
Cc1ccccc1-c1ccc([C@H]2[C@@H](CO)N3CCCCN(S(=O)(=O)c4cn(C)cn4)C[C@H]23)cc1	none (no result: TROY signal inh, HSP90 refold inh, TWEAK Fn14 block)
COc1ccc(S(=O)(=O)Nc2ccc3c(c2)C(=O)N([C@@H](C)CO)C[C@@H](C)[C@H](CN(C)C(=O)Nc2ccc4c(c2)OCO4)OCCCC[C@H](C)O3)cc1	none (no result: TROY signal inh, HSP90 refold inh, TWEAK Fn14 block)
Cc1cc(C)c2ccc(N)nc2c1O	TWEAK Fn14 block 69 (no result: LGR2 inh)
O=C(Nc1ccc(S(=O)(=O)N2CCOCC2)cc1)c1ccc(CN2CCc3ccccc3C2)cc1	none (no result: TROY signal inh, LGR2 inh, TWEAK Fn14 block)
O=C1c2ccccc2S(=O)(=O)c2cc(N3CCOCC3)ccc21	LGR2 inh inconclusive, TWEAK Fn14 block 71 (no result: HSP90 refold inh)
O=c1c(O)c(-c2ccc(O)cc2)oc2cc(O)cc(O)c12	none (no result: HSP90 refold inh)
COC(=O)C[C@H]1C[C@@H]2c3cc(NC(=O)C4CCC4)ccc3O[C@@H]2[C@@H](CO)O1	none (no result: TROY signal inh, HSP90 refold inh, TWEAK Fn14 block)
O=C(NCc1ccccn1)C1CCN(S(=O)(=O)c2ccccc2)CC1	TWEAK Fn14 block 88 (no result: TROY signal inh, LGR2 inh)
CCCNC(=O)N1CC2(C1)[C@@H](c1ccccc1)[C@@H](CO)N2C(=O)C1CC1	none (no result: TROY signal inh, HSP90 refold inh, TWEAK Fn14 block)
O=C(C[C@H]1CC[C@H](NC(=O)c2ccc3c(c2)OCO3)[C@H](CO)O1)NCc1ccc(Cl)cc1	none (no result: TROY signal inh, HSP90 refold inh, TWEAK Fn14 block)
CC(C)OC(=O)CNc1n[nH]c(=S)[nH]c1=O	HSP90 refold inh 17
Cc1ccc(NC(=O)c2cc(S(=O)(=O)N3CCOCC3)ccc2F)c(C)c1	TWEAK Fn14 block 80 (no result: LGR2 inh)
O=c1c2c(nc3cc(-c4ccccc4Cl)[nH]n13)CCS2	TWEAK Fn14 block 63
O=S(=O)(O)c1ccc(O)c2cc(Nc3ccccc3)ccc12	TWEAK Fn14 block 79 (no result: HSP90 refold inh, LGR2 inh)
O=C(CSc1nc2ccccc2c(=O)n1-c1ccccc1)N1CCc2ccccc2C1	none
Cc1cnn(C(=O)Cn2nc(C(F)F)c(Br)c2C)c1	TROY signal inh 68 (no result: HSP90 refold inh)
N#CC(c1cccc(Cl)c1)c1ccc2c(C(F)(F)F)cc(C(F)(F)F)nc2n1 (stereo not drawn)	TROY signal inh 64 (no result: LGR2 inh)
COC(=O)CNc1n[nH]c(=S)[nH]c1=O	none (no result: LGR2 inh)
CC(=O)c1cccc(-c2ccc3c(c2)C(C)(Cc2ccccc2F)C(=O)N3)c1 (stereo not drawn)	TWEAK Fn14 block 57.5 (no result: HSP90 refold inh)
O=c1cc(CN2CCN(c3ccccc3)CC2)nc2scc(-c3ccccc3)n12	TROY signal inh 58
O=C(Nc1ccc2nc(-c3ccco3)c(-c3ccco3)nc2c1)NC1CC1	TWEAK Fn14 block 73 (no result: LGR2 inh)
CCCNC(=O)N1CCC2(CC1)CN(C(=O)c1ccncc1)[C@@H](CO)c1[nH]c3cc(OC)ccc3c12	none (no result: TROY signal inh, HSP90 refold inh, TWEAK Fn14 block)
Nc1ccc(-c2nnn(Cc3ccccc3)n2)cc1	TWEAK Fn14 block 65 (no result: HSP90 refold inh)
CCC(CC)C(=O)Nc1cccc(C(=O)Nc2ccc(S(=O)(=O)Nc3ccc(C)cc3)cc2)c1	TROY signal inh 54
CCc1ccc(NC(=O)c2ccc(F)c(S(=O)(=O)NCC3COc4ccccc4O3)c2)cc1 (stereo not drawn)	TWEAK Fn14 block 62
COc1ccc(CCNC(=O)COC(=O)C23CC4CC(CC(Br)(C4)C2)C3)cc1	TWEAK Fn14 block 70 (no result: LGR2 inh)
CN1C(=O)C(CCC(N)=O)NC1=S (stereo not drawn)	none (no result: LGR2 inh)
Cc1nn(-c2ccccc2)c(C)c1/C=N/NC(=O)c1cc(-c2ccc(Br)s2)[nH]n1	TWEAK Fn14 block 68.6 (no result: LGR2 inh)
CCC(=O)Nc1ccc2c(c1)OC[C@@H](C)N(C(=O)C1CCC1)C[C@H](C)[C@H](OC)CN(C)C2=O	none (no result: TROY signal inh, HSP90 refold inh, TWEAK Fn14 block)
CCc1nc2ccc(C(=O)N3CCN(CC)CC3)cc2nc1CC	none
O=C(CCNC(=O)C1CCN(S(=O)(=O)c2ccc(F)cc2)CC1)NCc1ccc(F)cc1	none
COc1cccc(C(=O)Nc2ccc3c(c2)C(=O)N(C)[C@H]2CC[C@@H](CC(=O)NCc4ccccc4F)O[C@@H]2CO3)c1	none (no result: TROY signal inh, HSP90 refold inh, TWEAK Fn14 block)
CC(C)NC(=O)N(C)C[C@H]1OCCCC[C@@H](C)Oc2ccc(NS(=O)(=O)c3ccc(Cl)cc3)cc2C(=O)N([C@@H](C)CO)C[C@@H]1C	none (no result: TROY signal inh, HSP90 refold inh, TWEAK Fn14 block)
Cc1ncoc1C(=O)Nc1ncc([N+](=O)[O-])s1	TWEAK Fn14 block 50
Cc1ccc(C)c(N2CCN(C(=O)c3ccc(CS(=O)(=O)c4ccccc4C)o3)CC2)c1	TWEAK Fn14 block 55 (no result: LGR2 inh)
O=C(NCCn1cc(SCC(=O)N2CCOCC2)c2ccccc21)c1c(F)cccc1F	none
Cc1ccccc1-c1ccc2c(c1)O[C@H](CN(C)C(=O)c1ccccn1)[C@H](C)CN([C@H](C)CO)S2(=O)=O	none (no result: TROY signal inh, HSP90 refold inh, TWEAK Fn14 block)
Cc1cc(=O)n(CCCc2ccccc2)[nH]1	none (no result: HSP90 refold inh)
CCC(C(=O)NC(C)CCc1ccccc1)n1nc(C)n2c(cc3occc32)c1=O (stereo not drawn)	TWEAK Fn14 block 99.7 (no result: LGR2 inh)
COc1ccc(-c2csc(NC(=O)C3CC(=O)N(Cc4ccccc4)C3)n2)cc1OC (stereo not drawn)	TWEAK Fn14 block 89
CC(=O)c1ccc(NC(=O)CCC(=O)OCC(F)(F)C(F)F)cc1	HSP90 refold inh 16.6 (no result: LGR2 inh)
CCOC(=O)c1c(C)[nH]c(C2=NNC(=Nc3ccccc3)SC2)c1C	none
O=S1(=O)CCN(Cc2csc(-c3cccs3)n2)CC1	none
COc1cc(/C=C2\C(=O)N(c3ccc(NC(C)=O)cc3)N=C2c2ccccc2)ccc1O	HSP90 refold inh 16
COc1ccc(CCn2c(C3CCCCC3)nc3c(c(=O)c4ccccc4n3C)c2=O)cc1	TROY signal inh 65
Cc1nnc(NC(=O)c2sc3nc(-c4cccs4)cc(C(F)(F)F)c3c2N)s1	TROY signal inh 60, TWEAK Fn14 block 74
COCC(=O)Nc1ccc2c(c1)C(=O)N(C)[C@@H]1CC[C@H](CC(=O)NCc3cccc(F)c3)O[C@H]1CO2	none (no result: TROY signal inh, HSP90 refold inh, TWEAK Fn14 block)
C#CCN(C[C@@H]1[C@@H](OC(=O)NCc2ccccc2F)[C@@H](OC(=O)NCc2ccccc2F)Cn2c(=O)n(CCCCCC)c(=O)n21)S(=O)(=O)c1ccc(C)cc1	none (no result: HSP90 refold inh)
Cc1cc(C(=O)CSc2nc(N)cc(=O)[nH]2)c(C)n1CC1CCCO1 (stereo not drawn)	none (no result: HSP90 refold inh, LGR2 inh)
CC(=O)Cn1ncc(Br)c(Br)c1=O	TROY signal inh 65, LGR2 inh 106, TWEAK Fn14 block 86
Cc1csc2ncnc(N3CCN(C(=O)Nc4ccc(OC(F)(F)F)cc4)CC3)c12	TWEAK Fn14 block 62.6 (no result: LGR2 inh)
Cc1ccc(Cl)cc1N1CCN(C(=O)c2ccc(CS(=O)Cc3ccc(Cl)cc3)o2)CC1 (stereo not drawn)	TROY signal inh 54
Cc1ccccc1N(CC(=O)NC1CCCCC1)C(=O)CCCC(=O)Nc1ccccn1	none
Cc1nn(-c2ccccc2)c(C)c1/C=N/NC(=O)c1cc(-c2cccs2)[nH]n1	none (no result: LGR2 inh)
C[C@@H]1CCCCO[C@H](CN(C)CC2CC2)[C@H](C)CN([C@@H](C)CO)C(=O)c2cc(NC(=O)c3ccncc3)ccc2O1	none (no result: TROY signal inh, HSP90 refold inh, TWEAK Fn14 block)
CCCC#Cc1cnc2c(c1)C(=O)N([C@@H](C)CO)C[C@@H](C)[C@H](CN(C)C(=O)Nc1ccccc1F)O2	none (no result: TROY signal inh, HSP90 refold inh, TWEAK Fn14 block)
CCOC(=O)N1CCC(N2C(=O)c3ccccc3C2Nc2ccc3c(c2)OCCO3)CC1 (stereo not drawn)	TROY signal inh 65, TWEAK Fn14 block 85
COc1ccc(C(=O)n2cnc3ccccc32)cc1	TWEAK Fn14 block 78
N#CC1=C(N)NC(=S)C(C(N)=O)C1c1ccc(Cl)cc1Cl (stereo not drawn)	LGR2 inh 69
CN1[C@@H]2Cn3c(ccc(-c4ccccc4)c3=O)[C@H]1[C@@H](C(=O)N1CCC(Cc3ccccc3)CC1)[C@@H]2CO	none (no result: TROY signal inh, HSP90 refold inh, TWEAK Fn14 block)
O=C(Nc1ccc(S(=O)(=O)N2CCCC2)cc1)c1ccc(CN2CCc3ccccc3C2)cc1	TWEAK Fn14 block 68
